GALR2 antag: antagonists of human galanin receptor 2 (GALR2). inhibition, % at 4 µM. actives 0.39% (n = 140,000). GALR2-expressing cells, antagonist mode. O43603. AID 828;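 note: cells stimulated with galanin 1-16 at roughly its EC80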
Target sequence (O43603 whole entry, looked up): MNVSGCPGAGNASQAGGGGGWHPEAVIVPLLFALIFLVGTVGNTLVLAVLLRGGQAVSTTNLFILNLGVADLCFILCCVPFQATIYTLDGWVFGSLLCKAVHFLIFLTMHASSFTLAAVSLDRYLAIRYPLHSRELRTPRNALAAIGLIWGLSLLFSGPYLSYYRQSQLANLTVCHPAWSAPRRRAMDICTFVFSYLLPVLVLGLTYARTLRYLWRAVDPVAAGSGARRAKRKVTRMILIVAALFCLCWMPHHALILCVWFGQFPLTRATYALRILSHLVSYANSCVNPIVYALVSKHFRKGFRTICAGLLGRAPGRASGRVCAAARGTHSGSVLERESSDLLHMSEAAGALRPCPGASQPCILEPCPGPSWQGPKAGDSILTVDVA
GALR2 ag: activates the human galanin receptor 2; activation, % (concentration not given with the values); actives 0.48% (n = 140,000); O43603; GALR2-expressing cells, agonist activation read-out; in the data active = activation above about 5%, passing the limit was not always enough
F-actin modifier: modifiers of cytoskeleton assembly | HUVEC TNFa F-actin phalloidin imaging, high content | inhibition, % at 2 µM | actives 0.18% (n = 91,000);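 active = inhibition above the batch mean plus 3 SD and confirmed as a hit by visual image inspection, cut at about 30% in these data, passing the limit was not always enough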
S1P2 blocker: antagonists of human S1P2 receptor. cell-based S1P2 antagonist assay, inhibition at 5 uM. AID 736. O95136. inhibition, % at 5 µM. actives 0.21% (n = 97,000); in the data active = inhibition above about 45%;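 note: CRE beta-lactamase reporter cells expressing human S1P2 stimulated with S1P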
Target sequence (O95136 whole entry, looked up): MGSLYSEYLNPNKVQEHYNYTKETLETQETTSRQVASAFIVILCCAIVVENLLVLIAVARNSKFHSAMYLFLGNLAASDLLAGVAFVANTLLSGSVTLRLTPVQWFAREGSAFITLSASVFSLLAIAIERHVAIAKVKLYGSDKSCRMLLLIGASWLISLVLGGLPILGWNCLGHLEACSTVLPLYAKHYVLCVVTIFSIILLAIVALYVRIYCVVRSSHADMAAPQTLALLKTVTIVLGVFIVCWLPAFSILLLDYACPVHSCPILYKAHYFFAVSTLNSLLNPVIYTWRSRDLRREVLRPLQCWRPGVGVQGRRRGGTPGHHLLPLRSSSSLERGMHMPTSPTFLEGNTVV
S1P2 agonist: S1P2 (human) receptor agonism; O95136; S1P2-expressing cell line, agonist reporter read-out; activation, % at 4.5 µM; actives 0.46% (n = 97,000); in the data active = activation above about 16%
GALR2 agon conf: GALR2 (human) agonism confirmed; shares compounds with GALR2 ag; GALR2-expressing cells, agonist activation; activation, % at 5.6 µM; actives 10% (n = 460); AID 864; in the data active = activation above about 8.4%
BLA act counter: activates beta-lactamase reporter in GALR2 agonist counterscreen; shares compounds with GALR2 ag; CHO NFAT-bla reporter, beta-lactamase FRET activation; activation, % at 5.6 µM; actives 10% (n = 460); AID 865;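 active = activation above the screen-wide mean activation plus 3 SD, cut at about 8% in these data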
GALR2 ant conf: confirmation of human galanin receptor 2 (GALR2) antagonists. AID 866. inhibition, % at 4 µM. shares compounds with GALR2 antag. GALR2-expressing cells, antagonist mode, inhibition. actives 60% (n = 480);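 note: cells stimulated with galanin at about its EC80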
BLA inhib ctr: counter-screen for GALR2 antagonists: beta-lactamase reporter inhibitors. CHO NFAT-BLA reporter, beta-lactamase FRET, thapsigargin-stimulated. shares compounds with GALR2 antag. inhibition, % at 4.2 µM. AID 867. actives 36% (n = 480);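 active = inhibition above the mean inhibition across tested compounds plus 3 SD, cut at about 27% in these data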
A number is an active result; n = inactive; x = not tested or not shown. Only some compounds are listed: those with a hit (about 1.3% of all), similar ones and a draw of the others. Cut-off read from the data, not from the text of the source, unless noted: active = inhibition above about 27%; inactive = the rest.

SMILES | GALR2 antag | GALR2 ag | F-actin modifier | S1P2 blocker | S1P2 agonist | GALR2 agon conf | BLA act counter | GALR2 ant conf | BLA inhib ctr
CCc1ccc2[nH]c(=O)c(CN(CCN(C)C)C(=O)Nc3ccccc3)cc2c1 | 27.4 | n | n | n | n | x | x | n | n
Cc1nnc(SCC(=O)Nc2cccc(S(=O)(=O)N(C)c3ccccc3)c2)s1 | 32.0 | n | x | x | x | x | x | 35.1 | n
Cn1c2c(c(=O)n(C)c1=O)C(C(F)(F)F)(C(F)(F)F)N=C(c1ccc(Cl)cc1)N2 | 67.8 | n | n | 85.6 | n | x | x | 72.5 | 58.0
COc1cccc(-n2nnnc2S(C)(=O)=O)c1 | 33.0 | n | n | n | n | x | x | 54.9 | 58.1
C/C(=N/NC(=O)c1ccc2nc[nH]c2c1)c1cccs1 | n | n | x | x | x | x | x | x | x
Cc1ccc2nc3c(cc(C(=O)NCC4CCCO4)c(=N)n3CCCOC(C)C)c(=O)n2c1 (stereo unspecified) | n | n | n | n | n | n | n | x | x
Cc1ccnc(NS(=O)(=O)c2ccc(NC(=O)c3ccc(S(=O)(=O)N4CC(C)OC(C)C4)cc3)cc2)n1 (stereo unspecified) | n | n | x | x | x | x | x | x | x
CC(=O)C(=Nc1ccccc1Cl)NNc1ccc(Cl)cc1 | 27.6 | n | n | n | n | x | x | n | n
O=C(Nc1nnc(-c2ccc(Cl)cc2)o1)c1nc2ccccc2s1 | n | n | n | 51.2 | n | x | x | x | x
O=C(OCc1nc2ccc(Cl)cc2n1CCO)c1ccccc1 | n | n | x | x | x | x | x | x | x
CCOC(=O)N1CCN(C(=O)c2ccc3c(=O)n(CCc4ccccc4)c(=S)[nH]c3c2)CC1 | n | n | n | n | n | n | n | x | x
CC1=NNC(=O)/C1=C\c1cn(-c2ccccc2)nc1-c1cccs1 | 31.2 | n | x | x | x | x | x | n | n
O=S1(=O)CC2N=C(N(Cc3c(F)cccc3Cl)c3ccccc3F)SC2C1 (stereo unspecified) | n | n | x | x | x | x | x | x | x
Cc1cccc2cc3c(NC(=O)c4ccccn4)nn(C)c3nc12 | n | n | n | n | n | n | n | x | x
CCCC(=O)c1ccc(N2CCN(C(=O)OCC)CC2)c(F)c1 | n | 30.4 | x | n | n | n | n | x | x
CNc1nc2cc([N+](=O)[O-])c([N+](=O)[O-])cc2nc1NC | 54.1 | n | x | x | x | x | x | 64.8 | n
CN(NC(=O)C(C)(C)C)c1nc(-c2ccccc2)nnc1C(F)(F)F | n | n | n | n | n | n | n | x | x
CC1=C/C(=N\OS(=O)(=O)c2ccccc2)C(C(C)C)=CC1=O | 47.1 | 9.6 | x | x | x | 11.3 | n | 52.5 | 29.2
CCOC(=O)C(=Cc1cc(=O)c(OC)co1)C(=O)OCC | 40.7 | n | x | x | x | x | x | 67.4 | 57.9
Cc1ccc(CNC(=O)CCNC(=O)c2ccco2)cc1 | n | n | n | n | 869 | x | x | x | x
COC(=O)c1ccc2c(c1)C(C)(C)C(/C=C/c1ccccc1O)=[N+]2C | n | 12.8 | n | n | n | n | n | x | x
Clc1ccc(Nc2nc3ccccc3n3nnnc23)cc1 | n | n | n | n | n | x | x | x | x
O=C(NCCN1CCN(Cc2ccccc2)CC1)C1CC(=O)N(C2CCCC2)C1 (stereo unspecified) | n | n | n | n | n | x | x | x | x
CCC(=O)c1cc2c(C)cc(=O)oc2c(C)c1OC(C)=O | n | n | x | x | x | x | x | x | x
COc1ccc(OC)c(NC=C2C(=O)OC3(CCCCC3)OC2=O)c1 | 49.9 | n | n | n | n | x | x | n | n
SMILES | GALR2 antag | GALR2 ag | F-actin modifier | S1P2 blocker | S1P2 agonist | GALR2 agon conf | BLA act counter | GALR2 ant conf | BLA inhib ctr
COc1ccccc1-n1cnc2cc(NCc3cccs3)ccc21 | n | n | 32 | n | n | x | x | x | x
O=C(N/N=C\CCc1ccccc1)c1ccco1 | n | n | x | x | x | x | x | x | x
N#Cc1cc2c(=O)n3ccccc3nc2n(Cc2cccnc2)c1=N | n | n | n | n | n | x | x | x | x
CCOC(=O)c1cc(-c2ccc(Cl)cc2)nc2c1c(C)nn2CCC#N | n | n | n | n | n | x | x | x | x
COc1ccc(NC(=O)/C(Cl)=C(/Cl)S(=O)(=O)Cc2ccccc2)cn1 | 81.7 | n | n | 104.0 | n | x | x | 92.0 | 92.0
CCCCn1nc(NC(=O)c2cccs2)c2cc3ccccc3nc21 | n | n | n | n | n | n | n | x | x
COc1ccc(S(=O)(=O)Nc2ccccc2-c2nnn(CC(=O)Nc3ccccc3OC)n2)cc1 | 28.4 | n | x | x | x | x | x | n | n
O=C(NCCc1ccccn1)C(F)(F)C(F)(F)C(F)(F)C(F)(F)C(F)(F)C(F)F | n | n | x | x | x | x | x | x | x
COc1ccc(CCNC(=O)Cn2cc(C(F)(F)F)cc(Cl)c2=O)cc1OC | n | n | x | x | x | x | x | x | x
Brc1ccc(-c2ccc(/C=N/Nc3nc4ccccc4[nH]3)o2)cc1 | 28.9 | 22.8 | x | x | x | 9.5 | 17.5 | n | n
Cc1ccc(-c2csc(N(C)C(=O)c3c(C)nn(-c4ccccc4)c3Cl)n2)cc1 | n | n | x | n | n | x | x | x | x
O=C(N/N=C/c1cn(-c2ccccc2)nc1-c1cccs1)c1ccccc1F | n | n | x | x | x | x | x | x | x
CCCn1nc(NC(=O)c2cccs2)c2cc3ccccc3nc21 | n | n | n | n | n | x | x | x | x
CCOc1ccc2cc(/C=C/C(=O)c3ccco3)c(Cl)nc2c1 | 32 | n | n | n | n | x | x | x | x
N#C/C(=C\c1c(N2CCCCC2)nc2ccccn2c1=O)C(=O)NC1CCS(=O)(=O)C1 (stereo unspecified) | n | 12.6 | x | x | x | n | n | x | x
O=S(=O)(NCC1CCCO1)c1cc(Cl)ccc1Cl (stereo unspecified) | n | n | n | n | n | x | x | x | x
Fc1ccccc1NC(=S)N1CCN(Cc2ccccc2)CC1 | n | n | x | x | x | x | x | x | x
Cc1cc(C)n2nc(Cc3ccccc3)nc2n1 | n | n | n | n | n | x | x | x | x
O=[N+]([O-])c1ccc(N/N=C/c2c[nH]c3ccccc23)cc1 | 35.9 | n | n | n | n | x | x | n | 30.4
C=CCn1c(COc2ccc(OC)cc2)nnc1SCn1nnc2ccccc2c1=O | n | n | x | x | x | x | x | x | x
CCOC(=O)N1CCC(N2C(=O)c3ccc(C(=O)Nc4ccc(F)cc4F)cc3C2=O)CC1 | 28.0 | n | x | x | x | x | x | n | n
COc1cc(/C=C/C(=O)Nc2nc3ccc(S(=O)(=O)N(C)C)cc3s2)cc(OC)c1OC | n | n | x | x | x | x | x | x | x
Cc1cc(C(=O)N/N=C/c2cc(Cl)cc([N+](=O)[O-])c2O)c2ccccc2n1 | n | n | x | x | x | x | x | x | x
COc1ccccc1NC(=S)Nc1ccccn1 | n | 44.2 | x | x | x | n | n | x | x
O=C(N/N=C/c1cc(Cl)cc([N+](=O)[O-])c1O)NC12CC3CC(CC(C3)C1)C2 | n | 20.7 | x | x | x | n | n | x | x
O=[N+]([O-])c1ccc(N/N=C/c2cn(-c3ccccc3)nc2-c2ccccc2)cc1 | n | n | n | 67 | n | x | x | x | x
CC(C)(C)c1ccc(S(=O)(=O)N(CCCN2CCOCC2)Cc2cccs2)cc1 | n | n | x | x | x | x | x | x | x
CCN1CCN(C(=O)c2cn(CCOC)c(=O)c3c2c2ccccc2n3C)CC1 | n | n | n | n | n | x | x | x | x
O=S(=O)(N/N=C\c1cn(-c2ccccc2)nc1-c1ccccc1)c1ccccc1 | n | n | n | n | n | x | x | x | x
CCCNC(=O)c1ccc2c(c1)ncn2-c1ccccc1OC | 27.9 | n | x | x | x | x | x | n | n

Screening data: PubChem, several laboratories
